# From the supplement of paper PMC9135407
# Where “and” joins values, the source holds several entries; their conditions need not be identical. Equal values may be shown once. Where a name gives a salt, the structure may show the parent alone. In all, about 5,800 compounds went through this assay and about 620 (11%) showed activity. Only a selection was taken, and actives are over-represented in it overall. Unmarked numbers belong to inactive results.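 The calls were made as follows: active = score above a cut-off or among the top three wells of a plate; in these data no inactive exceeds 0.85.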
# System: primary human hepatic stellate cells (donor 1)
# Experiment: scaled lipid accumulation score (0 = DMSO-like, 1 = nortriptyline-like); higher = stronger HSC inactivation (lipid re-accumulation), active = hit call of the paper
# Conditions: 48 h
# Description: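 Primary lipid accumulation screen in primary human hepatic stellate cell myofibroblasts (donor 1, passage 8) in 384-well plates. 100 nL of library compound was pin-transferred into 30 µL medium in duplicate, and cells were treated for 48 h. The 'Scaled' score combines distance from plate baseline, toxicity and reproducibility penalties, and is normalised to nortriptyline (positive) and DMSO (negative) controls on each plate. A hit is defined as scaled >0.85 or among the top 3 wells per plate.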
# [1] = library stock concentration: 10 mM
# [2] = library stock concentration: 3.33 mM
# [3] = library stock concentration: 80 uM
# [4] = library stock concentration: 400 uM
# [5] = library stock concentration: 2 mM
# [6] = library stock concentration: 1 mM
smiles,measurement,setting,value
CNCCc1ccccn1 [Betahistine hydrochloride],scaled lipid accumulation score,library stock concentration: 9.6 mM,≤ 0
CNCCc1ccccn1 [Betahistine mesylate],scaled lipid accumulation score,,0.122
CNCCc1c[nH]c(CCC(c2ccccc2)c2ccccc2)n1.O=C(O)C(=O)O.O=C(O)C(=O)O [N-Methylhistaprodifen dioxalate salt],scaled lipid accumulation score,[1],1.02 (active)
CNCCc1ccccn1 [Betahistine 2HCl],scaled lipid accumulation score,[2],≤ 0
same,scaled lipid accumulation score,[1],≤ -0.001
CC(NCCC(c1ccccc1)c1ccccc1)c1ccccc1 (stereo not drawn) [Fendiline hydrochloride],scaled lipid accumulation score,,0.144
same,scaled lipid accumulation score,[1],0.431
CCCc1nc(C)c2c(=O)nc(-c3cc(S(=O)(=O)N4CCN(CC)CC4)ccc3OCC)[nH]n12,scaled lipid accumulation score,[1],≤ 0
CCCc1nc(C)c2c(=O)nc(-c3cc(S(=O)(=O)N4CCN(CC)CC4)ccc3OCC)[nH]n12 [Vardenafil HCl Trihydrate],scaled lipid accumulation score,[2],≤ 0
same,scaled lipid accumulation score,[1],0.473
COc1cc2ncnc(-n3nc(-c4ccccn4)nc3N)c2cc1OC,scaled lipid accumulation score,[3],≤ 0
same,scaled lipid accumulation score,[4],0.052
same,scaled lipid accumulation score,[5],0.101
same,scaled lipid accumulation score,[1],0.046
N[C@H]1C(O)O[C@H](CO)[C@@H](O)[C@@H]1O (stereo partly drawn) [Glucosamine hydrochloride],scaled lipid accumulation score,library stock concentration: 9.3 mM,≤ -0.001
same,scaled lipid accumulation score,[1],0.034
"CCCCCC=CCC=CCC=CCC=CCCCCCC(=O)O [Adrenic acid (22:4, n-6)]",scaled lipid accumulation score,[6],≤ -0.01
CCN(CC)CCOc1ccc(C(=C(Cl)c2ccccc2)c2ccccc2)cc1.O=C(O)CC(O)(CC(=O)O)C(=O)O [Clomifene citrate],scaled lipid accumulation score,[1],1.12 (active)
CCN(CC)CCOCCOC(=O)C1(c2ccccc2)CCCC1 [Pentoxyverine Citrate],scaled lipid accumulation score,[2],≤ 0
same,scaled lipid accumulation score,[1],0.424
CCCC(C(=O)OCCN(CC)CC)(c1ccccc1)c1ccccc1 [SKF-525A hydrochloride],scaled lipid accumulation score,[1],0.355
CCN(CC)CCOc1ccc(C(=C(Cl)c2ccccc2)c2ccccc2)cc1.O=C(O)CC(O)(CC(=O)O)C(=O)O [Clomid],scaled lipid accumulation score,[1],0.963 (active)
CCCC(C(=O)OCCN(CC)CC)(c1ccccc1)c1ccccc1 [Proadifen hydrochloride],scaled lipid accumulation score,,0.228
same,scaled lipid accumulation score,library stock concentration: 5.1 mM,0.536
same,scaled lipid accumulation score,[1],0.511
CCN(CC)CCOC(=O)c1ccc(N)cc1 [Procaine HCl],scaled lipid accumulation score,[2],≤ 0
same,scaled lipid accumulation score,[1],≤ -0.001
CCN(CC)CCOc1ccc(C(=C(Cl)c2ccccc2)c2ccccc2)cc1 [Clomifene citrate],scaled lipid accumulation score,[2],0.72
CCN(CC)CCOC(=O)c1ccc(N)cc1 [Procaine hydrochloride],scaled lipid accumulation score,,0.256
same,scaled lipid accumulation score,library stock concentration: 7.3 mM,≤ 0
same,scaled lipid accumulation score,[1],≤ 0
COc1ccc(C(Cl)=C(c2ccc(OC)cc2)c2ccc(OC)cc2)cc1 [Chlorotrianisene],scaled lipid accumulation score,,≤ 0
same,scaled lipid accumulation score,library stock concentration: 5.3 mM,0.022
same,scaled lipid accumulation score,[1],≤ 0
"CCN(CC)CCOc1ccc(/C(=C(/Cl)c2ccccc2)c2ccccc2)cc1.O=C(O)CC(O)(CC(=O)O)C(=O)O [Clomiphene citrate (Z,E)]",scaled lipid accumulation score,,0.946 (active)
CCN(CC)CCOc1ccc(C(=C(Cl)c2ccccc2)c2ccccc2)cc1 [Clomiphene citrate],scaled lipid accumulation score,library stock concentration: 4.9 mM,0.705
same,scaled lipid accumulation score,[1],≤ 0
CCN(CC)CCOCCOC(=O)C1(c2ccccc2)CCCC1 [Carbetapentane citrate],scaled lipid accumulation score,,0.595
same,scaled lipid accumulation score,[1],0.72 and 0.014 and 0.411
CCN(CC)CCOCCOC(=O)C(CC)(CC)c1ccccc1.O=C(O)CC(O)(CC(=O)O)C(=O)O,scaled lipid accumulation score,[1],0.866 (active)
CC(C)[C@H]1c2ccc(F)cc2CC[C@@]1(CCN(C)CCCc1nc2ccccc2[nH]1)OC(=O)C1CC1 [NNC 55-0396 dihydrochloride],scaled lipid accumulation score,[1],0.432
CC(C)[C@H]1c2ccc(F)cc2CC[C@@]1(CCN(C)CCCc1nc2ccccc2[nH]1)OC(=O)C1CC1,scaled lipid accumulation score,[1],≤ -0.055
COc1ccc(-c2nc3cc(F)ccc3s2)cc1OC,scaled lipid accumulation score,[6],≤ 0
C=C1C[C@]23C[C@@]1(O)CC[C@H]2[C@@]12C=C[C@H](O)[C@@](C)(C(=O)O1)[C@H]2[C@@H]3C(=O)O [Gibberellic acid],scaled lipid accumulation score,,≤ 0
Cc1cc(I)ccc1Nc1c(C(=O)NOCC2CC2)cc(F)c(F)c1F,scaled lipid accumulation score,[1],≤ -0.001
CCc1cc2c(c(CC)n1)CCC(=O)N2Cc1ccc(-c2ccccc2-c2nn[nH]n2)cc1 [ZD 7155 hydrochloride],scaled lipid accumulation score,[1],0.009
CCCCCCCCCCCCCCC[C@@H](O)[C@H](CO)NC(=O)CCCCCCC [C8 Dihydroceramide],scaled lipid accumulation score,[6],≤ -0.021
CCN(CC)CCOC(=O)C(c1ccccc1)c1ccccc1 [Adiphenine hydrochloride],scaled lipid accumulation score,,≤ 0
same,scaled lipid accumulation score,library stock concentration: 5.7 mM,0.005
same,scaled lipid accumulation score,[1],0.111
CCN(CC)CCOC(=O)C(c1ccccc1)c1ccccc1 [Adiphenine HCl],scaled lipid accumulation score,[2],≤ 0
same,scaled lipid accumulation score,[1],≤ 0
CN(CCCOc1ccc(Cc2ccccc2)cc1)CCC(=O)O,scaled lipid accumulation score,[1],≤ 0
CCN(CC)CCOc1ccc(Cc2ccccc2)cc1.O=C(O)/C=C/C(=O)O [DPPE fumarate],scaled lipid accumulation score,[1],0.879 (active)
COc1ccc2c(c1)c(CC(=O)Nc1cccnc1)c(C)n2C(=O)c1ccc(Cl)cc1 [N-(3-pyridyl)-Indomethacin amide],scaled lipid accumulation score,[6],0.198
CCCc1ccc(C(=O)Oc2ccc(C#N)cc2)cc1,scaled lipid accumulation score,[1],0.011
CN(C)C(=O)CCSC(SCCC(=O)O)c1cccc(/C=C/c2ccc3ccc(Cl)cc3n2)c1 (stereo not drawn) [MK 571 (sodium salt)],scaled lipid accumulation score,[6],≤ 0
CCOc1cc2ncc(C#N)c(Nc3ccc(F)c(Cl)c3)c2cc1NC(=O)C=CCN(C)C,scaled lipid accumulation score,[1],1.13 (active)
CCOc1cc2ncc(C#N)c(Nc3ccc(F)c(Cl)c3)c2cc1NC(=O)C=CCN(C)C [Pelitinib (EKB-569)],scaled lipid accumulation score,[2],1.01 (active)
CCOc1cc2ncc(C#N)c(Nc3ccc(OCc4ccccn4)c(Cl)c3)c2cc1NC(=O)/C=C/CN(C)C,scaled lipid accumulation score,[3],≤ 0
same,scaled lipid accumulation score,[4],≤ 0
same,scaled lipid accumulation score,[5],0.107
same,scaled lipid accumulation score,[1],0.02
CCOc1cc(C(=O)Nc2ccc(Cl)c(-c3nc4ccccc4[nH]3)c2)cc(OCC)c1OCC,scaled lipid accumulation score,[1],0.438
CCOc1cc2ncc(C#N)c(Nc3ccc(F)c(Cl)c3)c2cc1NC(=O)/C=C/CN(C)C [Pelitinib (EKB-569)],scaled lipid accumulation score,[1],0.498
CCOc1cc2ncc(C#N)c(Nc3ccc(F)c(Cl)c3)c2cc1NC(=O)/C=C/CN(C)C,scaled lipid accumulation score,[3],0.071
same,scaled lipid accumulation score,[4],≤ -0.009
same,scaled lipid accumulation score,[5],0.269
